The text below walks through data of PubChem BioAssay.

The source made the active and inactive calls. Unless noted, no rule for the calls is given here.

Test [1] in a line: anti-His antibody binders, primary screen, artefact control for SMM control protein annotation, biochemical, small-molecule microarray, 635 nm fluorescence (AID 1128).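 Also: score merges feature fluorescence with signal-to-noise for each printed compound spot.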 The settings on record: anti-His Alexa647 antibody binding, higher = more signal.
The subject of test [2] is Human papillomavirus type 1a E7 protein (residues 1-88). Description: HPV1a E7 small-molecule binders, primary screen, biochemical, small-molecule microarray, residues 1-88, 635 nm (AID 1129). The settings on record: small-molecule microarray binding, fluorescence 635 nm; higher = more signal.
In test [3] the target is Focal adhesion kinase 1 (Homo sapiens) (UniProt Q05397). In words: small-molecule microarray binders of FAK, primary screen, biochemical, 635/667 nm fluorescence, BSA, DTT (AID 1130).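 Also: composite of spot emission at 667 nm and signal to noise over triplicate slides.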 The settings on record: PTK2 binding, 635 nm fluorescence, higher = more signal.
Test [4] deals with Fibrinogen (Alexa647-labelled). In words: fibrinogen binders on compound microarrays, profiling panel, artefact control for SMM control-protein annotation, biochemical, small-molecule microarray, 635/667 nm fluorescence (AID 1131).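 Also: z-score merges 667 nm fluorescence with per-spot signal-to-noise over triplicate slides.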 To be noted: fibrinogen-A647 binding fluorescence, higher = more signal.
In test [5] the target is Follistatin (Homo sapiens) (UniProt P19883). Description: follistatin binders on small-molecule microarrays, primary screen, biochemical, small-molecule microarray, 635/667 nm fluorescence (AID 1132). To be noted: FST binding, 635 nm fluorescence, higher = more signal.
The target of test [6] is Fibroblast growth factor 2 (Homo sapiens) (UniProt P09038). Description: FGF2 binders on small-molecule microarrays, primary screen, biochemical, small-molecule microarray, 635/667 nm fluorescence (AID 1133). To be noted: small-molecule microarray binding, FGF2, fluorescence 635/667; higher = more signal.
The nature of test [7]: mitochondrial membrane potential change in A549 cells, profiling panel, cell-based, JC-1 fluorescence, basal, 24 h, 100 nL (AID 1138).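 Also: A549 lung adenocarcinoma cells under basal conditions with no added stimulus; test concentration not given here.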 To be noted: higher = more signal.
For the next test, the system named is Lefty1. Description: Lefty1 binders on small-molecule microarrays, primary screen, biochemical, small-molecule microarray, 635/667 nm fluorescence (AID 1139). To be noted: small-molecule microarray binding, fluorescence 635/667; higher = more signal.
Test [8] relates to wheat germ agglutinin (Triticum aestivum), Alexa647-labelled. In words: wheat germ agglutinin binders on compound microarrays, profiling panel, artefact control for SMM control-protein annotation, biochemical, small-molecule microarray, 635/667 nm fluorescence (AID 1140).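 Also: score merges 667 nm feature emission with signal to noise over triplicate slides.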 The settings on record: WGA-A647 binding, 635 nm fluorescence, higher = more signal.
For test [9], the target named is Luciferin 4-monooxygenase (Photinus pyralis) (UniProt P08659). In words: firefly luciferase enzyme inhibitors, primary screen, biochemical, luminescence, purified enzyme, 2006 set (AID 1141).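 Also: cell-free assay with purified firefly luciferase at 100 ng per well in PBS; test concentration not given here.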 The settings on record: SteadyGlo luminescence, 30 min, higher = more signal, called active from +8 up or from −8 down.
Test [10] concerns Wnt5a (protein binding on small-molecule microarray). In words: Wnt5a binders on small-molecule microarray, primary screen, biophysical, 635/667 nm fluorescence (AID 1142).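 Also: fluorescence read at 667 nm with signal to noise per printed feature.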 The settings on record: 635 nm fluorescence, higher = more signal.
The nature of test [11]: cell viability in Huh7 cells, primary screen, cytotoxicity control for HCV replication inhibitor project, CellTiter-Glo luminescence, basal, 48 h (AID 1143).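 Also: Huh7 hepatoma cells carrying a hepatitis C replication reporter with no stimulus; test concentration not given here.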 The settings on record: Huh7 HCV replicon, higher = more signal, called active from +8 up or from −8 down. A general note: Cellular ATP, detected with luciferase, serves as a proxy for viable cell number.
Test [12] in a line: P. aeruginosa biofilm formation inhibitors, primary screen, PAO1 strain, BacTiter-Glo luminescence, LB-PBS (AID 1144). To be noted: 12 h, higher = more signal.
Test [13] in a line: CREB reporter modulators without forskolin, primary screen, cell-based, PC12, CRE-LacZ reporter, unstimulated (AID 1145). To be noted: no forskolin, luminescence, 4.5 h, higher = more signal, called active from +8 up or from −8 down.
Test [14] is described as follows: CREB reporter modulators under forskolin, primary screen, cell-based, PC12, CRE-LacZ reporter, forskolin-stimulated (AID 1146).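 Also: PC12 cells with 6xCRE LacZ reporter stimulated by forskolin 10 µM; beta-galactosidase reporter signal reflecting CREB driven transcription.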 To be noted: luminescence, 4.5 h, higher = more signal, called active from +8 up or from −8 down.
For test [15], the target named is Streptavidin (Streptomyces avidinii) (UniProt P22629). Description: streptavidin binders on small-molecule microarray, primary screen, artefact control for SMM compound annotation, biophysical, 635/667 nm fluorescence (AID 1147).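 Also: signal reflects streptavidin binding to arrayed compounds as a control protein.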 The settings on record: streptavidin binding, higher = more signal.
A short description of test [16]: small-molecule binders of probe aInhba, primary screen, biochemical, small-molecule microarray, 635/667 nm fluorescence (AID 1148).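 Also: score merges 667nm spot fluorescence with signal-to-noise for antibody binding to printed compounds.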 To be noted: higher = more signal.
Test [17] deals with Torsin-1A (Homo sapiens) (UniProt O14656). Description: torsin A binders from cell lysate, primary screen, small-molecule microarray, wild-type, 635/667 nm (AID 1149). To be noted: COS7 hTOR1A-WT lysate, 635 nm fluorescence, higher = more signal.
For test [18] the target is unchanged. Description: small-molecule binders of mutant TOR1A in lysate, primary screen, cell lysate, small-molecule microarray, COS7 lysate, 635/667 nm fluorescence (AID 1150).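 Also: score pools 667 nm emission and signal to noise measuring lysate protein binding.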 To be noted: COS7 hTOR1A mutant lysate, 635 nm fluorescence, higher = more signal.
In test [19] the test system is Sonic hedgehog protein (Shh). Description: small-molecule binders of Shh protein, primary screen, biochemical, small-molecule microarray, 635/667 nm fluorescence (AID 1151).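 Also: Shh protein binding to compounds spotted on small-molecule microarray slides; score combines spot fluorescence intensity with signal-to-noise across triplicate slides.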 To be noted: small-molecule microarray binding, 635 nm fluorescence; higher = more signal.

Chain of Focal adhesion kinase 1 (Homo sapiens) (Q05397 whole entry, looked up): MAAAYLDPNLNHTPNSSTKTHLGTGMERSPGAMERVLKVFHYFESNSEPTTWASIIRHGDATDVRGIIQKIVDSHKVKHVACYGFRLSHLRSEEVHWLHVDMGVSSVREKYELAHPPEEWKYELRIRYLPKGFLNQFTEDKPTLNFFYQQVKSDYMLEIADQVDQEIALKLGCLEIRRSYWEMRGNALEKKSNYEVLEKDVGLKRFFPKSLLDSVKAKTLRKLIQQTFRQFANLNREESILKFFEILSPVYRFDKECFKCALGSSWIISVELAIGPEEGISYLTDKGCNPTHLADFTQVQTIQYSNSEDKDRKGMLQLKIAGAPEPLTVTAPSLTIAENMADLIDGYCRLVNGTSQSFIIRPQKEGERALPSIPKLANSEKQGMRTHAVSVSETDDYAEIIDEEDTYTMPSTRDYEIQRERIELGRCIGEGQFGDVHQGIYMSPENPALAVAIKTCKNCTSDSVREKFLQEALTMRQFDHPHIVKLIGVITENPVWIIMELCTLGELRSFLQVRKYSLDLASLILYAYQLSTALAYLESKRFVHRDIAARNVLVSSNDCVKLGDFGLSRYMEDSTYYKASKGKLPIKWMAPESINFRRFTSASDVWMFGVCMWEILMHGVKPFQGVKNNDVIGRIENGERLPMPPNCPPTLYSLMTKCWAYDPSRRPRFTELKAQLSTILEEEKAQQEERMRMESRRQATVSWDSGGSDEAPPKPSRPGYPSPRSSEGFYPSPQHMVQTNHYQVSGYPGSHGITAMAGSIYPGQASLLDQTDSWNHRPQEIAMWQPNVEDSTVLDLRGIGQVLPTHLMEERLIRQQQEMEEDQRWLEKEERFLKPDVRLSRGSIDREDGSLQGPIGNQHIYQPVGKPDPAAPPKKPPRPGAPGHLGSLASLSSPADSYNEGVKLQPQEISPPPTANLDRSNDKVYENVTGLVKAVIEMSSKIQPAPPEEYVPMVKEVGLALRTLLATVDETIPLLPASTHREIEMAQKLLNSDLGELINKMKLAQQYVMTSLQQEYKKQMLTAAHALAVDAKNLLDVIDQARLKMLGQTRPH
Chain of Fibroblast growth factor 2 (Homo sapiens) (P09038 whole entry, looked up): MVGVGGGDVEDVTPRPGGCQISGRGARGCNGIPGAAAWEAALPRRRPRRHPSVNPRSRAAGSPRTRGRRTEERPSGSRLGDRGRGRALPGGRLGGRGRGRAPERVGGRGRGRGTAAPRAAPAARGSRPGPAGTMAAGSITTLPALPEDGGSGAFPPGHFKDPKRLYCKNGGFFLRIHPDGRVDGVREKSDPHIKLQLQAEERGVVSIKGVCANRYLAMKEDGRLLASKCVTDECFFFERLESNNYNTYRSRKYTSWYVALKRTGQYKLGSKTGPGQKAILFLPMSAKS
Chain of Torsin-1A (Homo sapiens) (O14656 whole entry, looked up): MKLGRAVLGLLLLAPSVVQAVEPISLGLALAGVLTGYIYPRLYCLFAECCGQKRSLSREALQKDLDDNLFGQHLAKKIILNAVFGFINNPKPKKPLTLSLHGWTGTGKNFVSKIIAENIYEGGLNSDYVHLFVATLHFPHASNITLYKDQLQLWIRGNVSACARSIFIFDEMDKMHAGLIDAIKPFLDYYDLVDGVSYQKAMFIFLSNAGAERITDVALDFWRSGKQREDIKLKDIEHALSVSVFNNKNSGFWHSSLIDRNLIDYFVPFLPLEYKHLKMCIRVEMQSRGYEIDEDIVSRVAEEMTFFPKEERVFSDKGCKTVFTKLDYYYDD
Chain of Streptavidin (Streptomyces avidinii) (P22629 whole entry, looked up): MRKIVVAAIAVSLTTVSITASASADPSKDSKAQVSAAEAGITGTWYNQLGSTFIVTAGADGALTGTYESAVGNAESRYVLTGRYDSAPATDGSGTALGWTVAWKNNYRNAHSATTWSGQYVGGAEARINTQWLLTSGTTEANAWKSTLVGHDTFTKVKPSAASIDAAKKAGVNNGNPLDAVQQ
Chain of Follistatin (Homo sapiens) (P19883 whole entry, looked up): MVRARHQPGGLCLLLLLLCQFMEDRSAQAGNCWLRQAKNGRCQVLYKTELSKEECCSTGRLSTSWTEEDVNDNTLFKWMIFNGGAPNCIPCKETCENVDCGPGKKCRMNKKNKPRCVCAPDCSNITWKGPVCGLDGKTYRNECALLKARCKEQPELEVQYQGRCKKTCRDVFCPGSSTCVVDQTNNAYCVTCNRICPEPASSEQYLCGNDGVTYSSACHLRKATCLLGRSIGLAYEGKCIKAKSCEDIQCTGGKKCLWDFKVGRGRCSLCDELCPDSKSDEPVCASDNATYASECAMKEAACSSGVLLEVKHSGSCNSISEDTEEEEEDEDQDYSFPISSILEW
Chain of Luciferin 4-monooxygenase (Photinus pyralis) (P08659 whole entry, looked up): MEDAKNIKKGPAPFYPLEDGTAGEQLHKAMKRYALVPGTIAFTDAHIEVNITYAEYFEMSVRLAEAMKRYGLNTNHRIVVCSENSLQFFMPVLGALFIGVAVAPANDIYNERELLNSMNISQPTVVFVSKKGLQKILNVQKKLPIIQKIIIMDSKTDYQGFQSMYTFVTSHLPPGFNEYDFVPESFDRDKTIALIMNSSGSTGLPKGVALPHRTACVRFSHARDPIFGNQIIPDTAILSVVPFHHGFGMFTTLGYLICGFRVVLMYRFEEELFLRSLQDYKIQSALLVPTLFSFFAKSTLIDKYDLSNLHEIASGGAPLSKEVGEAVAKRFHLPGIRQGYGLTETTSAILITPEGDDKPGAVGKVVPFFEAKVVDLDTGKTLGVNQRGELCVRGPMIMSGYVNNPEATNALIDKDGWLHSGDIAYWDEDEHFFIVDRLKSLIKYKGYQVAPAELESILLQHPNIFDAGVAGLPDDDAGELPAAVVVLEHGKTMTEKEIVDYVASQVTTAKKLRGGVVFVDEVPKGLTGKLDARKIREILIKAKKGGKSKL

For the molecule `COCCOC(=O)N1C(=O)[C@@]2(c3ccccc31)[C@H](C(=O)N1CCCCCCC1)[C@H]1C(=O)O[C@H](c3ccccc3)[C@H](c3ccccc3)N1[C@@H]2c1ccc(OCCO)cc1`, the composite z-score in test [1] was determined as 3.77; in test [2] it was 1.35; in [3] it was 4.71; in test [4], 1.04; in test [5], 1.58; in test [6] it was 1.88. The composite z-score turned out to be 1.91 with Lefty1; 1.74 in test [8]; 2.59 in [10]; 4.29 in test [15]; 2.4 in test [16]; 3.22 in the test with Torsin-1A (Homo sapiens) [17]. Moreover, the composite z-score with Torsin-1A (Homo sapiens) [18] amounted to 3.39; in test [19], 2.31. The z-score is -1.35 in test [7]; -0.255 (inactive) in test [9]; -2.7 (inactive) in [11]; -0.276 (inactive) in [12]; -1.29 (inactive) in [13]; -0.791 (inactive) in test [14].
As to `COCCOC(=O)N1C(=O)[C@@]2(c3cc(C#CC4=CCCCC4)ccc31)[C@H](c1ccc(OCCO)cc1)N1[C@H](c3ccccc3)[C@H](c3ccccc3)OC(=O)[C@H]1[C@@H]2C(=O)N1CCc2cc(OC)c(OC)cc2C1`, the composite z-score in [1] was 0.936; in [2], 1.19; in [3], 0.647; in test [4] it was 0.874; in test [5], 0.989; in [6], 1.32. Moreover, the composite z-score was 1.11 with Lefty1; -0.0709 in test [8]; 0.687 in [10]; 0.606 in test [15]; 0.346 in test [16]; 0.359 with Torsin-1A (Homo sapiens) [17]. Besides, the composite z-score with Torsin-1A (Homo sapiens) [18] turned out to be 1.17; in [19], 1.32. Further, the z-score was -0.729 in test [7]; -2.35 (inactive) in test [9]; -0.496 (inactive) in [11]; -0.536 (inactive) in test [12]; -0.258 (inactive) in test [13]; -0.513 (inactive) in test [14].
Consider `C=C(C)[C@@H]1CC=C(C(O)C2C=CC3C(=O)NC(=O)C3N2Nc2ccc(Cl)cc2Cl)CC1` (stereo not given in full), for which the composite z-score in test [1] is 1.83; in test [2] it was 1.2; in test [3], 1.33; in test [4], 1; in test [5], 1.14; in test [6] it was -0.853. The composite z-score with Lefty1 is -0.336; in test [8], 1.34; in [10] it was 0.287; in test [15] it was 1.39; in test [16], 0.099; in the test with Torsin-1A (Homo sapiens) [17] it was -0.0124. In addition, the composite z-score with Torsin-1A (Homo sapiens) [18] came out at 0.455; in test [19], 0.393. Also, the z-score is -1.25 in test [7]; 0.022 (inactive) in [9]; -1.64 (inactive) in [11]; -0.995 (inactive) in test [12]; 0.815 (inactive) in test [13]; -0.113 (inactive) in test [14].
For the molecule `COCCCNC(=O)[C@@]1(Cc2ccccc2)N=C(c2ccc(OCCCO)cc2)O[C@H]1c1ccccc1CN=[N+]=[N-]`, the composite z-score in test [1] is 2.82; in [2], 1.17; in test [3], 0.944; in test [4], 0.913; in [5] it was 1.3; in [6], 0.122. For the same molecule, the composite z-score in the test on Lefty1 stood at 0.872; in test [8], 1.18; in test [10], 0.419; in [15], 0.716; in test [16], 0.389; with Torsin-1A (Homo sapiens) [17], 0.544. Besides, the figures for the composite z-score (in the test with Torsin-1A (Homo sapiens) [18]; in [19]) were 0.37 and -0.0164, respectively. The z-score is 1.99 in [7]; -0.781 (inactive) in [9]; -3.17 (inactive) in test [11]; 1.55 (inactive) in test [12]; 0.447 (inactive) in test [13]; -0.929 (inactive) in test [14].
Turning to `C=CCOC(=O)[C@H]1[C@@H]2C(=O)O[C@@H](c3ccccc3)[C@@H](c3ccccc3)N2[C@@H](c2ccc(OCCOC(=O)[C@H]3C[C@H]4C(=O)N[C@@H](CCCCN(C)C)C(=O)N4[C@H]3c3cccc(OCCO)c3)cc2)[C@]12C(=O)Nc1ccc(I)cc12`, the composite z-score worked out at 0.977 in [1]; 1.18 in [2]; 0.205 in [3]; 0.571 in test [4]; 1.35 in [5]; 1.36 in [6]. Also, the composite z-score turned out to be 1.6 in the test on Lefty1; 0.705 in [8]; 0.559 in [10]; 0.457 in [15]; 0.12 in [16]; 0.166 in the test with Torsin-1A (Homo sapiens) [17]. In addition, the results for the composite z-score (with Torsin-1A (Homo sapiens) [18]; in test [19]) were 0.629 and 2.27, respectively. The z-score is -1.66 in test [7]; -0.49 (inactive) in [9]; -0.366 (inactive) in test [11]; 0.772 (inactive) in test [12]; -0.671 (inactive) in [13]; 0.892 (inactive) in test [14].
